We go through 63 molecules from PubChem BioAssay AID1671202 (University of Kansas High Throughput Screening Laboratory, 2021).

Where “and” joins values, the source holds several entries; their conditions need not be identical. Equal values may be shown once. Among all 190,000 compounds or so, about 6,900 (3.6%) were called active. This is one part of a sample in which actives are shown more often than they occur. Cut-off read from the data, not from the text of the source: active = inhibition above about 50%; inactive = the rest. A structure can be active in one record and inactive in another.

Huntingtin (Homo sapiens), sequence (P42858 whole entry, looked up, stated change not applied): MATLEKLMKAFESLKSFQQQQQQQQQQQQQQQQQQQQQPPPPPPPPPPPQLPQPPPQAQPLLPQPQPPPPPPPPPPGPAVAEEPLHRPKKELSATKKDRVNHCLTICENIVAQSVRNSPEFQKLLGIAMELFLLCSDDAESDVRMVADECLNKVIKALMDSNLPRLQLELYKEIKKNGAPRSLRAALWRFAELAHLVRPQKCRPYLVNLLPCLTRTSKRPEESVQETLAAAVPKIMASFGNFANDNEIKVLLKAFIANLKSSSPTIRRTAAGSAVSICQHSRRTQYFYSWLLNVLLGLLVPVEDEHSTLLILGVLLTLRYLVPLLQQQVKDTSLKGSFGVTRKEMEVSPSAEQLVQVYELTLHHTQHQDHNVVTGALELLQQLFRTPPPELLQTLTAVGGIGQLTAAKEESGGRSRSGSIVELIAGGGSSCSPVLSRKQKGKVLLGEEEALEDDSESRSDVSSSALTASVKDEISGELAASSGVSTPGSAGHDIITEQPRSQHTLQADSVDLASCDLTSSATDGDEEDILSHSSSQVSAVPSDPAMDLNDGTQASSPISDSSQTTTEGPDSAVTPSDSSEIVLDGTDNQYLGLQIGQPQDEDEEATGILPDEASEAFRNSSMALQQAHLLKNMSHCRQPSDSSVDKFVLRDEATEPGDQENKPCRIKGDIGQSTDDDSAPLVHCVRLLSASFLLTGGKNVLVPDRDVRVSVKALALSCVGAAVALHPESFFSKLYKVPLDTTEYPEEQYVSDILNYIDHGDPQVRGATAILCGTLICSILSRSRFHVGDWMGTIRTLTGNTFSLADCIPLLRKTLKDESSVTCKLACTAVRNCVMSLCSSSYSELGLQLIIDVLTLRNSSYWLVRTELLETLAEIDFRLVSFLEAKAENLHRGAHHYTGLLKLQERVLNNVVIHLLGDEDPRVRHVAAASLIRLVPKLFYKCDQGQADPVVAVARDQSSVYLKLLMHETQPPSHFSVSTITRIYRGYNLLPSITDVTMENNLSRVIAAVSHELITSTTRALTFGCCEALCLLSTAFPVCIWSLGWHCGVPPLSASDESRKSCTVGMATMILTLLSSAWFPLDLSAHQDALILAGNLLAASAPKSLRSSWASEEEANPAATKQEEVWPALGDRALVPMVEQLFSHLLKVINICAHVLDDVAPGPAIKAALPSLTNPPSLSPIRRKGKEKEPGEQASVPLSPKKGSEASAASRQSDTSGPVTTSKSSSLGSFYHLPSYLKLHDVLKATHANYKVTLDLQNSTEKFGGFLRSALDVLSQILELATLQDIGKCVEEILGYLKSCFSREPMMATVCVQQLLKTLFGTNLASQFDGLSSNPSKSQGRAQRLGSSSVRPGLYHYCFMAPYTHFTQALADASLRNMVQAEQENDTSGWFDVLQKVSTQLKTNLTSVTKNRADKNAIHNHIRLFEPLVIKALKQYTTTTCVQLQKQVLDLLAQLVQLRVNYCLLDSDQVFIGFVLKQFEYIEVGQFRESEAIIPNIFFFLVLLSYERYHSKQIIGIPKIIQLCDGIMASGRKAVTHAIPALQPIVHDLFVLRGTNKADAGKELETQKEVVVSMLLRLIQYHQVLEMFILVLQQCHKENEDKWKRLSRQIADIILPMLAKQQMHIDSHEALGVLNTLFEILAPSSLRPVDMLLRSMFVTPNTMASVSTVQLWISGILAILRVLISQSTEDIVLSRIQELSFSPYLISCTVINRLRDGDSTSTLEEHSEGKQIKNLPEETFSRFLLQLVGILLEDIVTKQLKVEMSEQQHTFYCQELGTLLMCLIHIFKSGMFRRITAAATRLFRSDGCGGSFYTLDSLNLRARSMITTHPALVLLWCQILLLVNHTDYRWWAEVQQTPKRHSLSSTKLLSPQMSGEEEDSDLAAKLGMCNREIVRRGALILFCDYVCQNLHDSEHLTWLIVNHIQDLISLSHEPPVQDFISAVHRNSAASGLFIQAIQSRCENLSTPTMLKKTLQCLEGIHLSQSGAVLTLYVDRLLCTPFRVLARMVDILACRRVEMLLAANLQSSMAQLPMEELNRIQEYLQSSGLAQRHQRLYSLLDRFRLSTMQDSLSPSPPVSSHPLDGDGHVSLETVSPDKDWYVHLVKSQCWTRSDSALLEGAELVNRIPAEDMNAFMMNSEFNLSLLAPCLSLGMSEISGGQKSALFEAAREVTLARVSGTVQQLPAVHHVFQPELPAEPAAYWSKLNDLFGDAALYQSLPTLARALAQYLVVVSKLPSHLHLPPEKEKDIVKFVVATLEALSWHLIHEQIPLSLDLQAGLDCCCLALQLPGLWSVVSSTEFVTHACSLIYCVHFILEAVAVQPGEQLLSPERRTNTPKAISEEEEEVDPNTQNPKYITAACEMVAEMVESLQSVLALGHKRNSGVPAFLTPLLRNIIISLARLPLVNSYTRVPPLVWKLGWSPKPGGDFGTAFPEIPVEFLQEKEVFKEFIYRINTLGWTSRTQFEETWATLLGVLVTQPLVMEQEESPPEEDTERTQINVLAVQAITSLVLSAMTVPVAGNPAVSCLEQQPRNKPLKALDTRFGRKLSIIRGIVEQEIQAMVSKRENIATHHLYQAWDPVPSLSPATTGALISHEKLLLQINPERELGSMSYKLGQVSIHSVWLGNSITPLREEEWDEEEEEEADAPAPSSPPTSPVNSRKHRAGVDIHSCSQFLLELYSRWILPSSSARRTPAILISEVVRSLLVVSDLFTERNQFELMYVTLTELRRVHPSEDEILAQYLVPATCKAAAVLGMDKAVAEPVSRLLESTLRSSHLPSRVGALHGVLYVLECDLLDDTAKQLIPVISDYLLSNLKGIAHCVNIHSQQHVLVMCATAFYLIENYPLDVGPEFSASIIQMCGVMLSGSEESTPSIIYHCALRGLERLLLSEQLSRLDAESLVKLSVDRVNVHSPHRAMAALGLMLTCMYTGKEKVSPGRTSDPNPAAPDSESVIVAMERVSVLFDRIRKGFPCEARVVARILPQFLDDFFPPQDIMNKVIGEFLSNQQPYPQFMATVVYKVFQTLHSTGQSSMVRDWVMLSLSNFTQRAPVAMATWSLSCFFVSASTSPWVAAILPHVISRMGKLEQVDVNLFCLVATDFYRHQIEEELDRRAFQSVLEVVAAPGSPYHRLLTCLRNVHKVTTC

This test has as its target Huntingtin (Homo sapiens) (UniProt P42858). Briefly: mutant huntingtin-calmodulin interaction inhibitors – biochemical, AlphaScreen, primary screen (AID 1671202).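 Note: 0% = both proteins with DMSO and 100% = one protein alone.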 Particulars: AlphaScreen His-mHTT/GST-CaM binding, luminescence; at 15 µM, stronger effect = higher value. For orientation: Alpha assays give light when donor and acceptor beads are brought close together.
With `COc1cc(C(=O)N2CCCC2)c([N+](=O)[O-])cc1OC`, the inhibition (as a rule, the drop in the measured response relative to a control, in per cent) was -4.1% (inactive).

Take `O=C(O)C1CCCCC1C(=O)Nc1nnc(-c2cccs2)s1` (stereo not drawn): the inhibition is -1.3% (inactive).

Turning to `Cc1ccnc(N2CCCC(C(=O)NCCc3ccc(Cl)cc3)C2)n1` (stereo not drawn), the inhibition is 7.6% (inactive).

Turning to `Cc1ccc2nc(/C(C#N)=C/c3cc(Cl)cc4c3OCOC4)[nH]c2c1`, the inhibition is -7% (inactive).

As to `COc1cc(C(=O)N2CCC(CC(=O)NC3CCCC3)CC2)cc(OC)c1OC`, the inhibition was -1.18% (inactive).

On to `O=C(CN1C(=O)S/C(=C\c2ccccc2)C1=O)Nc1ccccc1Cl`, for which the inhibition was -5% (inactive).

With `CC(C)NC(=O)N1CCCC(c2cccc(C(=O)N3CCN(c4ccccc4)CC3)c2)C1` (stereo not drawn), the inhibition is 51.8% (active).

With `COc1ccc(CN2CCc3nc(N4CCCC4)ncc3C2)cc1OC`, the inhibition is 42.3% (inactive).

Regarding `C=CCNC(=O)c1cc(=O)[nH]c2c(Cl)cccc12`, the inhibition was 2.2% (inactive).

For `COc1ccc(C=C2Oc3c(ccc(O)c3CN3CCN(C)CC3)C2=O)cc1OC`, the inhibition was 6.2% (inactive).

Regarding `CCn1cc2c3c(cccc31)CN(C(=O)Nc1ccc(C)cc1C)CC2`, the inhibition was 26.9% (inactive).

On to `CS(=O)(=O)c1ccc2nc(NC(=O)/C=C/c3ccccc3)sc2c1`, for which the inhibition was 76% (active).

In the case of `CCC(C)NC(=O)c1cn(CC(C)C)c(=O)c2c1c1ccccc1n2C` (stereo not drawn), the inhibition was -2% (inactive).

For the molecule `COc1ccccc1N1CCN(Cc2cc(OC)c3c(c2)OCO3)CC1`, the inhibition was 4.1% (inactive).

As to `O=C(NCc1ccco1)N1CCC2(CC1)Nc1ccccc1-n1cccc12`, the inhibition is 67.5% (active).

`CCn1c(=O)c2c(n3c(SCC(N)=O)nnc13)-c1ccccc1CC21CCCCC1`: the inhibition is 54% (active).

Regarding `Cc1cccc(NS(=O)(=O)c2ccc3nnc(C)n3c2)c1`, the inhibition is 5% (inactive).

Take `O=C1CC[C@@H]2CC3(C[C@@H]4CCN1[C@H]24)Nc1cc([N+](=O)[O-])ccc1NC3=NC1CCCCC1` (stereo partly drawn): the inhibition is 57.5% (active).

Consider `COc1ccc(-c2ccc(CN3C(CC(C)C)C(=O)N(Cc4cn(CC5CCCCC5)nn4)CCS3(=O)=O)cc2)cc1` (stereo not drawn), for which the inhibition is 3.9% (inactive).

As for `CC1=NOC(=O)/C1=C/c1ccc(-c2cc(Cl)ccc2Cl)o1`, the inhibition was -2% (inactive).

Take `O=C(Nc1ccccc1I)c1ccccc1F`: the inhibition was -15.8% (inactive) and -24% (inactive).

For `CC1(C)CC(=O)C(C(=N)CC2CC(=O)NC(=O)C2)=C(O)C1`, the inhibition was 3% (inactive).

For `COc1cc(OC)c2c(c1)OC(=O)CC2c1cc(OC)c(OC)c(OC)c1` (stereo not drawn), the inhibition is 3.2% (inactive).

Consider `COc1cc(/C=C2\C(=O)Nc3ccc(Br)cc32)ccc1O`, for which the inhibition is 100% (active).

`CCOc1ccc(-n2c(C)nc3cc(C(=O)NCC(OCC)OCC)ccc32)cc1`: the inhibition was 23% (inactive).

Consider `COc1ccc(-n2c(-c3cccc([N+](=O)[O-])c3)cn3c4c(=O)n(C)c(=O)n(C)c4nc23)cc1`, for which the inhibition is 4% (inactive).

In the case of `CC(C)(CCl)C(=O)N1CCN(c2cc(Oc3ccc(F)c(F)c3)ncn2)CC1`, the inhibition was 6.2% (inactive).

`CCc1cccc(NC(=O)N2CCc3c(nc4cc(-c5ccc(OC)cc5)[nH]n4c3=O)C2)c1`: the inhibition is 26.8% (inactive).

Turning to `O=C(Nc1cccc(NC(=O)c2ccccc2[N+](=O)[O-])c1)c1ccccc1Cl`, the inhibition was 5% (inactive).

Turning to `O=C(Nc1ccc(N2CCN(c3ccccc3)C2=O)nc1)c1ccc(F)cc1`, the inhibition was 1.4% (inactive).

As to `Cc1cccc(OCC(=O)N2CCCC(OCc3nc(C)no3)C2)c1` (stereo not drawn), the inhibition was -7.37% (inactive).

Turning to `O=C(c1ccco1)N1CCN(c2ncnc3sc(-c4ccccc4)cc23)CC1`, the inhibition is 54.6% (active).

In the case of `COc1cc(OC)c(C2Oc3ccccc3C3CC(c4cccs4)=NN32)cc1OC` (stereo not drawn), the inhibition was 52% (active).

On to `O=C1CN(C(=O)c2ccccc2F)C(c2ccc(F)cc2)c2cc(F)ccc2N1` (stereo not drawn), for which the inhibition was -4% (inactive).

On to `O=C(O)/C(=C\c1cccc([N+](=O)[O-])c1)NC(=O)c1ccco1`, for which the inhibition is -2.8% (inactive).

As to `CCS(=O)(=O)N1CCCC(OCc2nc(CCOC)no2)C1` (stereo not drawn), the inhibition is -8.91% (inactive).

Turning to `COc1ccc(NC(=O)N2CCC(CCOc3ccccc3)CC2)cc1`, the inhibition is 3.99% (inactive).

Consider `Fc1ccc(Nc2ncc3c(n2)CCN(Cc2ccccc2)C3)cc1`, for which the inhibition was -7.34% (inactive).

`CCOC(=O)C1CCc2sc(NC(=O)C3COCC(=O)N3Cc3ccccc3)nc21` (stereo not drawn): the inhibition is 64.1% (active).

As for `Cc1cc(OC(=O)C=Cc2ccccc2)c([N+](=O)[O-])c(=O)[nH]1`, the inhibition is 7.1% (inactive).

For the molecule `CNC(=O)c1ccc2c(c1SC)C(=O)c1ccccc1C2=O`, the inhibition was -3% (inactive).

Turning to `O=C(Cc1ccc(Cl)cc1)N1CCN(c2ccc(Cl)cc2[N+](=O)[O-])CC1`, the inhibition is 58.1% (active) and 44% (inactive).

On to `CC(C)N1C/C(=C\c2ccsc2)C(=O)/C(=C/c2ccsc2)C1`, for which the inhibition is 45% (inactive).

Take `O=C(Cc1nc(-c2ccccn2)n[nH]1)NC1CCCCCC1`: the inhibition was 98% (active).

For the molecule `CC(=O)Nc1ccc(N2CCCCC2)nc1`, the inhibition is 2.4% (inactive).

As to `O=C(c1cn2cc(-c3ccc(F)c(Cl)c3)ccc2n1)N1CCOCC1`, the inhibition is 16.9% (inactive).

For `CC1(C(=O)NCC2CCCO2)CCC(=O)N1Cc1cccs1` (stereo not drawn), the inhibition was 3% (inactive).

For `O=C(CC1CCCCC1)N1CCCC(COc2ccc(C(=O)N3CCCCC3)cc2)C1` (stereo not drawn), the inhibition is 13.4% (inactive).

In the case of `COc1ccc(-c2cc3nc4c(c(=O)n3[nH]2)CCN(C(=O)c2ccccc2C)C4)cc1`, the inhibition was 65.3% (active).

For `COc1ccc(C(=O)Nc2ccccc2F)cc1OC`, the inhibition is -1.2% (inactive).

As to `O=C(/C(=C1\Nc2ccc([N+](=O)[O-])cc2N1)[N+](=O)[O-])N1CCCCC1`, the inhibition was 8% (inactive).

`CC(C)(c1ccccc1)c1ccc(OCC(=O)Nc2ncn[nH]2)cc1`: the inhibition is 16% (inactive).

On to `CCn1cc(CCNC(C)=O)c2cccnc21`, for which the inhibition was -8.1% (inactive).

For `CCCCN(C)S(=O)(=O)c1ccc(C(=O)Nc2nnc(C)o2)cc1`, the inhibition is 32% (inactive).

Consider `C=CCN(CC=C)S(=O)(=O)c1ccc(C(=O)Nc2c(C(N)=O)oc3ccccc23)cc1`, for which the inhibition was 15.2% (inactive).

As to `COc1ccc([N+](=O)[O-])cc1NC(=O)c1ccc(C)c(Br)c1`, the inhibition is 8.5% (inactive).

For `COc1ccc(C=C2Oc3cc(OC(=O)c4ccc5c(c4)OCO5)ccc3C2=O)c(OC)c1OC`, the inhibition was 3.6% (inactive).

`O=C(Nc1ccc(Cn2cncn2)cc1)c1ccc(Cl)cc1`: the inhibition is 17.8% (inactive).

Take `O=C(c1ccc(-c2ccsc2)nc1)N1CCCCCC1`: the inhibition is -6.2% (inactive).

In the case of `Cc1ccc(C(NC(=O)Cc2ccccc2)c2ccc3cccnc3c2O)cc1` (stereo not drawn), the inhibition was 100% (active).

With `CCN1CCN(c2ncc3c(n2)CCN(Cc2ccccc2Cl)C3)CC1`, the inhibition was 39% (inactive).

In the case of `COc1ccc(/C=C2\N=C(c3ccc(Cl)c([N+](=O)[O-])c3)OC2=O)cc1OC`, the inhibition is 7% (inactive).

Take `Cc1nc(NC(=O)Cc2csc(NC(=O)c3ncccn3)n2)sc1C`: the inhibition is 98% (active).
